Compound activity deposited in PubChem BioAssay by ICCB-Longwood Screening Facility, Harvard Medical School.
This excerpt belongs to a sample that is enriched for hits.
CapD inh: inhibitors of Bacillus anthracis CapD enzyme; purified CapD enzyme, fluorescence intensity read-out; hits give low values; AID 492967; z-score (test concentration not listed); hit rate 0.23% among 140,000; in the data active means z-score mostly below about -2.9, no sharp cut-off; inactive means mostly above about -1.9
A number is an active result.

`O=C(OCc1cccc(Cl)c1)c1ccc2c(c1)OCO2` gave CapD inh inactive.
Screening COCCOC(=O)C1=C(C)NC2=C(C(=O)CC(c3ccc(Cl)cc3)C2)C1c1ccc(OC)c(Br)c1 (stereo not drawn) returned CapD inh inactive.
For CCN(CC)C(=O)c1ccc2c(c1)N(Cc1ccccc1)C(=O)c1ccccc1S2(=O)=O the results were CapD inh inactive.
O=C(CSc1cn(Cc2ccccc2)c2ccccc12)N1CCCC1 was read as CapD inh inactive.
`CC(C)C(C(=O)OCC(=O)c1cccc([N+](=O)[O-])c1)N1C(=O)C2C3c4ccccc4C(c4ccccc43)C2C1=O` (stereo not drawn) gave CapD inh inactive.
`CC1=NN(c2ccc(Cl)c(C(=O)O)c2)C(=O)/C1=C/c1cn(Cc2ccccc2)c2ccccc12` gave CapD inh inactive.
COC(=O)c1ccc(-c2ccco2)n1CC(=O)N1CCN(c2cccc(OC)c2)CC1 was read as CapD inh inactive.
Screening COc1ccc(C2CC(=O)C3=C(C2)NC(C)=C(C(=O)OC2CCCC2)C3c2cccc([N+](=O)[O-])c2)cc1OC (stereo not drawn) returned CapD inh inactive.
For COC(=O)c1ccn(-c2nc(-c3ccco3)cc(C(F)(F)F)n2)n1 the results were CapD inh inactive.
For COc1cc(OC)c(OC)cc1/C=C1/SC(=S)N(CC(=O)O)C1=O the results were CapD inh -3.8.
For COc1ccc(/C=N/n2c(N(C(C)=O)C(C)=O)nc(-c3ccccc3)c2-c2ccccc2)cc1 the results were CapD inh inactive.
`Cn1c(=O)n(C)c2cc(S(=O)(=O)N(Cc3ccccc3)C(=O)c3ccncc3)ccc21` gave CapD inh -7.6.
Screening CCCC1=C(C(=O)OCC)C(c2cc(OC)c(OC)c(OC)c2)C(C#N)=C(N)O1 (stereo not drawn) returned CapD inh inactive.
Screening O=C(Nc1ccc(-c2csnn2)cc1)c1ccc(Cl)cc1 returned CapD inh inactive.
`CCN(CC)Cc1c(O)ccc2c(=O)c(-c3ccc(OC)c(OC)c3)c(C(F)(F)F)oc12` gave CapD inh inactive.
For O=C(c1ccc(F)cc1)c1cc2ccc(O)cc2oc1=O the results were CapD inh -6.4.
CC(C)(C)NC(=O)c1cc(S(=O)(=O)N2CCCCC2)ccc1Cl was read as CapD inh inactive.
For O=C(NN1S(=O)(=O)c2ccccc2S1(=O)=O)c1ccc(OCc2ccc(F)cc2)cc1 the results were CapD inh inactive.
Screening CC(=O)N1C(=O)c2ccc([N+](=O)[O-])cc2C1=O returned CapD inh inactive.
`N#CC1(C#N)[C@@H]2c3ccccc3C=CN2[C@@H](C(N)=O)[C@@H]1c1ccccc1F` gave CapD inh inactive.
Screening COC(=O)c1c(NC(=O)c2c(-c3ccccc3)noc2C)sc2c1CCC(C)C2 (stereo not drawn) returned CapD inh inactive.
For O=C(Nc1c2c(nn1-c1ccccc1)CS(=O)C2)c1cccs1 (stereo not drawn) the results were CapD inh inactive.
Screening c1ccc2[nH]c(CCc3nc4ccccc4s3)nc2c1 returned CapD inh inactive.
Screening CCc1ccc2c(c1)C1C=CCC1C(c1ccc(C(=O)O)cc1)N2 (stereo not drawn) returned CapD inh inactive.
O=C(Oc1ccc(N(C(=O)c2ccccc2)S(=O)(=O)c2cccs2)cc1)c1ccccc1 was read as CapD inh inactive.
Screening CC(OCc1ccccc1)C(NC(=O)c1cc(=O)n(-c2ccccc2)[nH]1)C(=O)OCc1ccccc1 (stereo not drawn) returned CapD inh inactive.
For Cc1cc(N2CCc3ccccc32)n2ncnc2n1 the results were CapD inh -4.7.
CC(=O)N1CCc2c(sc3nc(SCc4ccc(C)cc4)n(Cc4ccco4)c(=O)c23)C1 was read as CapD inh inactive.
Screening CCN(C(=O)N(C)C)c1ccccc1C returned CapD inh inactive.
`CC(C)Oc1cccc(C(=O)n2cnnc2N)c1` gave CapD inh inactive.
`NC1=NC(=O)/C(=C/c2ccc(O)c(Br)c2)S1` gave CapD inh inactive.
CC1=C(C#N)/C(=C/Nc2cccc(Cl)c2)CC(=O)N1 was read as CapD inh inactive.
For COC(=O)NC1Sc2ccccc2N=C1c1ccccc1 (stereo not drawn) the results were CapD inh inactive.
Screening O=C(OCC(=O)N1CCc2ccccc2C1)c1ccc(Br)o1 returned CapD inh inactive.
For O=C(NCCSCc1ccco1)Nc1cc(Cl)cc(Cl)c1 the results were CapD inh inactive.
CCC(Nc1ccccc1)C(=O)N/N=C/c1ccccc1O (stereo not drawn) was read as CapD inh inactive.
Screening COc1ccccc1C1CCN(C(=S)Nc2cccnc2)CC1 returned CapD inh inactive.
`COC(=O)c1ccc(Nc2nc(-c3ccccc3)nc3ccccc23)cc1` gave CapD inh inactive.
For CCN(CC)c1c2c(nc3nncn13)CCC2 the results were CapD inh inactive.
For N#Cc1cn(Cc2ccccc2)c2ccccc12 the results were CapD inh inactive.
For CCOC(=O)c1c(C)cccc1NC(=O)c1cccs1 the results were CapD inh -1.7.
O=C(Nc1c(C(=O)N2CCOCC2)oc2ccccc12)c1cccs1 was read as CapD inh -3.6.
For CCN(CC)C(=O)CS(=O)(=O)Cc1nc(-c2cccc(OC)c2)oc1C the results were CapD inh inactive.
O=C(O)COc1ccccc1/C=C1/SC(=S)N(c2cccnc2)C1=O was read as CapD inh -4.
For CC(=O)N1C(=O)c2ccccc2C1=O the results were CapD inh -5.4.
For Cc1ccc(CNC(=O)c2cc3oc4ccccc4c3n2C)cc1 the results were CapD inh inactive.
For COc1cc2[nH]c(=S)n(N(C(C)=O)C(C)=O)c(=O)c2cc1OC the results were CapD inh -13.
For CN(C)c1nc2nonc2nc1Nc1ccc(F)cc1 the results were CapD inh -5.2.
Screening Cc1n[nH]c(C)c1CC(=O)NCCc1ccccc1 returned CapD inh inactive.
Screening CCCc1cc2c(=O)c(-c3ccc4c(c3)OCCO4)c(C(F)(F)F)oc2c(C=[N+](C)C)c1O returned CapD inh inactive.
`Cc1cccc(OCCBr)c1` gave CapD inh inactive.
CC1=NN(c2cc(S(=O)(=O)O)c3cccc(S(=O)(=O)O)c3c2)C(=O)C1 was read as CapD inh -5.7.
Screening c1ccc2c(c1)sc1ccccc12 returned CapD inh -10.
CC1CC(C)CN(C(=O)c2cc3c(-c4ccc(Cl)cc4)nn(C)c3s2)C1 (stereo not drawn) was read as CapD inh inactive.
For Cc1cc(C)c(C)c(C2=NON3N(C(=O)c4ccc(F)cc4)c4ccccc4N23)c1C the results were CapD inh inactive.
Screening O=C1CC(c2ccc(C(F)(F)F)cc2)c2cc(Br)c3ccccc3c2N1 (stereo not drawn) returned CapD inh inactive.
For O=C(Nc1ccccc1)c1ccc(Br)cc1 the results were CapD inh inactive.
Screening N#CC1=C(N)NC(=S)C(C(N)=O)C1c1ccccc1 (stereo not drawn) returned CapD inh -4.5.
For O=C(N/N=C/c1ccc(Cl)c(F)c1)c1ccc2ccccc2c1 the results were CapD inh inactive.
For COc1cc2c(cc1OC)C(CCCCl)=NC(C)(C)C2 the results were CapD inh inactive.
For N/C(=N/S(=O)(=O)c1ccc(Cl)c(Cl)c1)c1cccnc1 the results were CapD inh inactive.
